An excerpt weighted towards active compounds, which were near 2.9% of everything screened.
ADAM17 inh: ADAM17 inhibitors, primary screen, biochemical, QFRET; Disintegrin and metalloproteinase domain-containing protein 17 (Homo sapiens), P78536; recombinant ADAM17, EDANS/DABCYL FRET peptide cleavage; inhibition, % at 6.95 µM; 370,000 tested, 0.83% active;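 active = inhibition above the mean of compounds lying between control limits plus 3 SD, set per campaign, cut at about 8.5% in these data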
proKLK7 act: proKLK7 zymogen activators, primary screen, biochemical, fluorescence intensity; Kallikrein-7 (Homo sapiens), P49862; purified proKLK7, EDANS-DABCYL substrate fluorescence; 100% is mature enzyme control, 0% vehicle; activation, % at 7 µM; 370,000 tested, 0.9% active;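 active = activation above the mean of all tested compounds plus 3 SD, computed per campaign excluding outliers beyond control limits, cut at about 13% in these data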
PLCb3 inh: human PLC-beta3 inhibitors, primary screen, biochemical, fluorescence; 370,000 tested, 0.18% active; Purified PLC-beta3, fluorogenic substrate; inhibition, % at 12.2 µM; AID 720704, 2013; in the data active = inhibition above about 11%
PLCg1 inh: PLC-gamma1 enzyme inhibitors, primary screen, biochemical, fluorescence, purified enzyme; fluorogenic substrate; inhibition, % at 12.2 µM; 370,000 tested, 0.84% active; AID 720700, 2013; in the data active = inhibition above about 9.5%
ADAM10 inh: human ADAM10 inhibitors, primary screen, biochemical, QFRET, HTS; recombinant ADAM10, EDANS/DABCYL FRET peptide cleavage, 3 h; inhibition, % at 7 µM; 370,000 tested, 0.62% active;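 active = inhibition above a per-campaign cutoff equal to the mean of compounds falling between control-based bounds plus 3 SD, cut at about 20% in these data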
Target sequence (O14672 214-748 limits assumed): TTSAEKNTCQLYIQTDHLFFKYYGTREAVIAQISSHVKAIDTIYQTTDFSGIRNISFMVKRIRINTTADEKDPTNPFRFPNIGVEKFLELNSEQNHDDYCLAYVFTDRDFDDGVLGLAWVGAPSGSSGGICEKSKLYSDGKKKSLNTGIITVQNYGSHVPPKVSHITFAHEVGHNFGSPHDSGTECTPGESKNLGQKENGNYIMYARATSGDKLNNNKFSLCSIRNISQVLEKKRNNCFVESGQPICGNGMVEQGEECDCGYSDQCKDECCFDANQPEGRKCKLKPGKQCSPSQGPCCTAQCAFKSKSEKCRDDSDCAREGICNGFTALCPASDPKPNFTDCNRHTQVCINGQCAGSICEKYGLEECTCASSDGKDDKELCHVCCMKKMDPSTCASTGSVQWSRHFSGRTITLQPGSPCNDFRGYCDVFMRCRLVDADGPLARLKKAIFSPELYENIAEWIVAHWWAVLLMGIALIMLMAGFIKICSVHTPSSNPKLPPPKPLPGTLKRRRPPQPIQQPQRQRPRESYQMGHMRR
ADAM10 confirm: human ADAM10 inhibitors, confirmation, biochemical, QFRET, triplicate; shares compounds with ADAM10 inh; ADAM10 QFRET peptide cleavage, EDANS fluorescence; inhibition, % at 6.95 µM; 2,100 tested, 1% active;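 active = inhibition above about 20% chosen separately for each screening run, limit read from the data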
ADAM17 ctr: ADAM17 inhibitors, counter-screen for ADAM10 exosite inhibitor project, biochemical, QFRET, high throughput; shares compounds with ADAM10 inh; ADAM17 QFRET peptide cleavage, EDANS fluorescence; inhibition, % at 6.95 µM; 2,100 tested, 0.5% active; AID 743214, 2013;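 active = mean triplicate inhibition above the solvent-only control wells' mean plus 3 SD, cut at about 12% in these data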
ADAM10 ctr: ADAM10 inhibitors, counter-screen for ADAM17 exosite inhibitor project, biochemical, FRET, human ADAM10; inhibition, % at 6.95 µM; recombinant ADAM10, EDANS/DABCYL FRET peptide cleavage, 3 h; 2,900 tested, 47% active; AID 743256, 2014; shares compounds with ADAM17 inh;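 active = mean inhibition over the triplicate runs exceeds the activity threshold set in the earlier primary screen, cut at about 20% in these data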
ADAM17 confirm: ADAM17 inhibitors, hit retest, confirmation, biochemical, QFRET peptide cleavage | shares compounds with ADAM17 inh | recombinant ADAM17, EDANS/DABCYL QFRET peptide cleavage | inhibition, % at 6.95 µM | 2,900 tested, 65% active;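 active = mean inhibition across replicates above the hit cutoff set in the primary screen, cut at about 8.5% in these data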
Hits are given with their value; 0 = inactive; - = not tested or not shown.

SMILES	ADAM17 inh	proKLK7 act	PLCb3 inh	PLCg1 inh	ADAM10 inh	ADAM10 confirm	ADAM17 ctr	ADAM10 ctr	ADAM17 confirm
CCCCC[C@@H](C)N1C[C@@H](COCc2ccccc2)Oc2cc(N3CC[C@H](O)C3)ccc2S1(=O)=O	9.1	0	0	0	22	0	0	34	18
C=C(C)COc1ccc(-c2n[nH]c(C)c2-c2ccc(OC)cc2)c(O)c1	13	0	0	0	31	0	0	34	17
N#Cc1c(Cl)nsc1NCCN1CCOCC1	0	0	0	0	0	-	-	-	-
CN1CCN(NC(=O)c2ccc(F)cc2)CC1	0	0	0	0	0	-	-	-	-
COCCn1c(C2CCCCC2)nc2sc3ccccc3c(=O)c2c1=O	0	0	0	0	0	-	-	-	-
CC(C)(C)c1ccc(-c2nnc(SCC(=O)Nc3cccc4ccccc34)n2Cc2ccco2)cc1	9.2	0	0	0	20	0	0	36	17
Cc1cc(C)c2oc(C(=O)Nc3ccc(S(=O)(=O)N4CCCC(C)C4)cc3)cc(=O)c2c1 (stereo not drawn)	0	0	0	0	0	-	-	-	-
CCOC(=O)c1c(C)[nH]c(C(=O)C(C)OC(=O)c2cccc(OCc3c(C)noc3C)c2)c1C (stereo not drawn)	13.4	0	0	0	29.9	0	0	47.4	22.5
O=C(OCc1csc(Nc2ccccc2)n1)c1ccc(Cl)cc1	12.1	0	0	0	23.5	0	0	44.9	18.4
CCN(CC)CC(O)COC(c1ccccc1)c1ccccc1 (stereo not drawn)	0	0	0	0	0	-	-	-	-
O=C(Cn1cc(COC(=O)c2c3ccccc3cc3ccccc23)nn1)c1ccc(O)cc1	0	0	0	0	0	-	-	-	-
O=C(N[C@H](Cc1ccccc1)C(=O)NCc1ccccn1)[C@H]1O[C@@H](n2ccc(=O)[nH]c2=O)[C@H](O)[C@@H]1O	0	0	0	0	0	-	-	-	-
CC(=O)Nc1cccc(-c2ccnc3c2CC(C)(C(=O)Nc2cccc(Oc4ccccc4)c2)O3)c1 (stereo not drawn)	9.6	0	0	0	25	0	0	20	15
Oc1ccccc1C1SC(c2ccccc2O)SC(c2ccccc2O)S1 (stereo not drawn)	11	0	0	0	35	0	0	42	23
O=C(CN1C(=O)C2(OCCCO2)c2ccccc21)NCc1ccccc1Cl	0	0	0	0	0	-	-	-	-
OC(c1ccc(Cl)c(Cl)c1)c1ncc(-c2ccc(C(F)(F)F)cc2)[nH]1 (stereo not drawn)	9.0	0	0	0	26.3	0	0	29.6	14.7
CN(Cc1ccccc1)C(=O)OCc1cn(Cc2ccc(F)c(F)c2)nn1	0	0	0	0	0	-	-	-	-
O=C(NCCC1=CCCCC1)C1CCN(S(=O)(=O)c2ccccc2[N+](=O)[O-])CC1	0	0	0	0	0	-	-	-	-
O=C(CCl)NC1CCCCN(Cc2ccc(OC(F)(F)F)cc2)C1=O (stereo not drawn)	0	0	0	0	0	-	-	-	-
CCCCOCCCNC(=O)C[C@@H]1C[C@@]2(C(=O)OCC)CCCC=C2N(Cc2ccco2)C1=O	0	0	0	0	0	-	-	-	-
C/C(N)=C(/C#N)C(=O)CSc1nn(-c2ccc(Cl)cc2)c(=S)s1	0	0	0	0	24	0	0	-	-
CC(C)[C@H](N)C(=O)N[C@@H](Cc1ccccc1)C(=O)N1CCC2CCN(S(=O)(=O)c3ccccc3)CC21 (stereo partly drawn)	0	0	0	0	0	-	-	-	-
Cc1ccc2oc(=O)c(/C=C(\O)c3ccco3)nc2c1	0	0	0	0	21	0	0	-	-
CC1(C(=O)Nc2ccc3c(c2)OCO3)Cc2c(-c3cccc(C(F)(F)F)c3)ccnc2O1 (stereo not drawn)	10	0	0	0	21	0	0	24	13
O=S(=O)(c1ccc(OC(F)(F)F)cc1)N1CCC(O)(c2cccc(C(F)(F)F)c2)CC1	0	0	0	0	21	0	0	-	-
SMILES	ADAM17 inh	proKLK7 act	PLCb3 inh	PLCg1 inh	ADAM10 inh	ADAM10 confirm	ADAM17 ctr	ADAM10 ctr	ADAM17 confirm
Cc1ccc(NC(=O)CN(C)C(=O)c2cccnc2Nc2cccc(C(F)(F)F)c2)cc1	13	0	0	0	36	0	0	52	28
CC(=O)c1ccc(N2CCN(C(=O)C(=O)c3c(C)[nH]c4ccccc34)CC2)cc1	0	0	0	0	0	-	-	-	-
Fc1c(F)c(C(F)(F)F)c(F)c(F)c1N/N=C\c1cccs1	9.8	0	0	0	24.3	0	0	32.1	18.6
CC(C)(C)c1ccc(Cn2cnc(-c3ccc([N+](=O)[O-])cc3)c2)cc1	0	0	0	0	0	-	-	-	-
Cc1nn(Cc2c(F)c(F)c(F)c(F)c2F)c(C)c1NC(=O)c1ccc(COc2ccc(Cl)cc2Cl)o1	11	0	0	0	25	0	0	45	19
COc1ccc(C2(c3ccc(OC)cc3)NC(=O)N(CC(=O)Nc3cc(C)ccc3OC)C2=O)cc1	9.3	0	0	0	22	0	0	33	16
c1cn2cc(-c3ccc4c(c3)OCO4)nc2s1	0	0	0	0	0	-	-	-	-
O=C(/C=C/C=C/c1ccccc1)CC1(O)C(=O)N(CCc2ccccc2)c2ccccc21 (stereo not drawn)	9.3	0	0	0	21	0	0	36	19
Cc1ccc(S(=O)(=O)N(C)c2ccc(OCC(=O)Nc3nc4ccccc4s3)cc2)cc1	18	0	0	0	29	0	0	23	16
CC(C)(C)NCc1cc(Br)ccc1OCc1cccs1	0	0	0	0	0	-	-	-	-
